Experimental findings from PubChem BioAssay (EPA / NIEHS) are described below.

Several values for one entry are separate records, joined by “and”; a condition that tells them apart may be missing. Equal values may be shown once. Activity calls are given as the source filed them. The calls were made as follows: active = hit-call score of the fitted dose curve at least 0.9, where 1 is the maximum; inactive = score below 0.9.

Broadly, the AC50 is the concentration at which the activity in the assay is half-maximal.

The assay is described as follows: BSK_MyoF_SRB: Viability Assessment in the BioMAP Diversity Plus: MyoF Assay (AID 2284267).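 Also: total protein by SRB absorbance in parallel cultures as cytotoxicity measure; cells assessed 24 h after compound addition.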 Particulars: primary human lung fibroblasts. The method, boiled down: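 In this viability endpoint, fibroblasts from human lung are treated for 24 h, TCA-fixed, SRB-stained (0.1%) and read at 560 nm. Gain of signal relative to DMSO defines activity.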
As to `Oc1ccc(-c2ccccc2)cc1`, the outcome was inactive.

As for `OCc1ccco1`, the result was inactive. On the same count and under the same terms, to `O=S(=O)(c1ccc(Cl)cc1)c1ccc(Cl)cc1` belongs “inactive”; to `ClC1=C(Cl)[C@]2(Cl)[C@H]3[C@H]([C@H]4C=C[C@H]3C4)[C@@]1(Cl)C2(Cl)Cl`, “inactive”; to `CC(C)c1ccc(CO)cc1`, “inactive”. On the same count and under the same terms, to `CC1(C)Cc2cccc(O)c2O1` belongs “inactive”; to `COP(=S)(OC)Oc1c(Cl)cc(C)cc1Cl`, “inactive”.

For `CCOC(=O)/C=C(C)/C=C/C[C@@H](C)CCCC(C)C`, the AC50 was 30.1 µM (active). Same read-out and setting: to `Oc1c(I)cc(I)cc1I` belongs 18.2 µM (active). As for `COc1cc(OC)nc(NC(=O)NS(=O)(=O)c2ncccc2C(=O)N(C)C)n1`, the result was inactive. Still for that read-out and setting: to `COP(=S)(OC)Oc1ccc(Sc2ccc(OP(=S)(OC)OC)cc2)cc1` belongs “inactive”. With `Nc1cccc2ccccc12`, the outcome was inactive. In the case of `CCOP(=S)(OCC)Oc1ccc(S(C)=O)cc1` (stereo not drawn), the outcome was inactive. With `O=C(O)C(F)(F)C(F)(F)C(F)(F)C(F)(F)C(F)(F)C(F)(F)C(F)(F)C(F)(F)C(F)(F)C(F)(F)F`, the AC50 was 5.01 µM (active) and 5.05 µM (active). Still for that read-out and setting: to `O=C(OC1CCCCC1)c1ccccc1C(=O)OC1CCCCC1` belongs 13.3 µM (active). As for `CC(=O)C(Cl)C(=O)N(C)C` (stereo not drawn), the result was inactive. The same measure, in the same setting: to `O=Cc1cccc(Oc2ccccc2)c1` belongs “inactive”; to `CCCCC(CC)CO[N+](=O)[O-]` (stereo not drawn), “inactive”.
